LmPK inhibitor – blocks Leishmania mexicana pyruvate kinase activity; Q27686; purified LmPK, Kinase-Glo ATP luminescence, 1 h; Potency, µM (top dose mostly 57.5 µM), for the others: at the highest dose activity change, negative = inhibition, actives largely listed as inhibitors; 0.37% of 290,000 active; also: potency is read from the fitted curve at half-maximal effect; % is scaled to controls: 0 for no effect and ±100 for the full control effect
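In 50 mM imidazole pH 7.2 with 7 mM MgCl2, LmPK (0.1 nM) turned over PEP (0.5 mM) and ADP (0.1 mM) for 1 h at room temperature. Luciferase read-out of ATP.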
RE007 growth inh – less growth of the S. pombe RE007 Vpr strain; S. pombe RE007 Vpr strain, BacTiter-Glo ATP luminescence, 24 h; Potency, µM (doses to about 92.2 µM), without a hit: at the top dose activity change, negative = less growth, actives largely listed as inhibitors; 0.21% of 360,000 active; active = well fitted falling curve with a large enough effect; inconclusive = small, poorly fitted or top-dose-only effect; inactive = no such curve, though single readings can be large or run the other way; also: potency is read from the fitted curve at half-maximal effect; % is scaled to controls: 0 for no effect and ±100 for the full control effect; nearly all actives have a fitted effect of over 50% in size
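Fission yeast strain RE007, carrying one chromosomally integrated HIV-1 vpr copy, was seeded at OD 0.01 in PMG+AL medium with 23 nL pinned compound. After 24 h at 30 °C and 99% humidity, viability was read by BacTiter-Glo luminescence.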
Cycloheximide cs – counter-screen for Shiga toxin inhibitors: cycloheximide protein synthesis inhibition. cell reporter, cycloheximide protein synthesis inhibition counterscreen. max response, %. 12% of 300,000 active; in the data active = max response mostly above about 13%, no sharp cut-off; inactive = mostly below about 14%; also: read at 38.3 µM for the half of the compounds with a filed dose; 0% is about no effect
Shiga inhibitor – inhibitors of Shiga toxin in Vero cells | Vero cells, Shiga toxin protein synthesis inhibition reporter | inhibition, % at 38.7 µM | 9.2% of 290,000 active | AID 2315; in the data active = inhibition mostly above about 28%, no sharp cut-off; inactive = mostly below about 43%; also: 0% is about no effect
TbPYK inhibitor – blocks Trypanosoma brucei pyruvate kinase. TbPYK enzyme, Kinase-Glo Plus ATP luminescence, 45 min. Potency, µM (titrated, usually from 76.8 µM), for the others: at the top dose activity, negative = inhibition, usual class: inhibitors. 0.12% of 410,000 active. AID 624173. Q57TT1; also: potency is read from the fitted curve at half-maximal effect; % is scaled to controls: 0 for no effect and ±100 for the full control effect; nearly all actives have a fitted effect of over 50% in size
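ADP (130 uM final) triggers the TbPYK reaction after compound addition; incubation is 45 min at room temperature. Kinase-Glo Plus is then added and luminescence imaged. Normalized data are fitted to concentration-effect curves.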
FBPA Giardia inh – blocks Giardia fructose-bisphosphate aldolase activity. Potency, µM (titrated, usually from 59.6 µM), for the others: at the top dose activity, negative = inhibition, most hits filed as inhibitors. 0.71% of 290,000 active. AID 2451. purified Giardia FBPA; also: potency is read from the fitted curve at half-maximal effect; % is scaled to controls: 0 for no effect and ±100 for the full control effect; nearly all actives have a fitted effect of over 55% in size
Target sequence (A8B2U2 whole entry, looked up): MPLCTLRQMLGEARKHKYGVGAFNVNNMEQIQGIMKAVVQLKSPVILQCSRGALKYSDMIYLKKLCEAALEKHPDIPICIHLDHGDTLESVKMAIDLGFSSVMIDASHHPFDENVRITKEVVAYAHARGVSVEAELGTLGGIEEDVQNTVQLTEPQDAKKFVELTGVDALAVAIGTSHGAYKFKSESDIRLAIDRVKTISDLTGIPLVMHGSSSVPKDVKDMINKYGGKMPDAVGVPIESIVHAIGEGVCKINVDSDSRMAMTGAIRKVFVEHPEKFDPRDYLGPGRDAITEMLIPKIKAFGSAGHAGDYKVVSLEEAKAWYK
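Giardia FBPA (40 nM reagent) was preincubated 10 min at RT with compound (up to 57.5 uM final), then substrate plus GAPDH/TPI/NAD/arsenate coupling system with diaphorase/resazurin was added; resorufin fluorescence (525/598 nm) was read after 20 min.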
An asterisk follows results filed as active; u = inconclusive; x = not tested or not shown; [ ] = another dose, or the depositor's remark. Many of the other results were omitted from the sample, so hits are more common in it than they were. Unless noted, calls follow the shape of the dose curve; as a rule, active = well fitted curve in the direction sought with a large enough effect; inconclusive = small, poorly fitted or top-dose-only effect, or another doubt; inactive = no such curve, though single readings can be large; an effect the other way counts as inactive or inconclusive.

SMILES	LmPK inhibitor	RE007 growth inh	Cycloheximide cs	Shiga inhibitor	TbPYK inhibitor	FBPA Giardia inh
COc1ccc(OC)c(C2CC(=O)c3c([nH]c(C(=O)OC4CCC(C)CC4)c3C)C2)c1 (configuration not stated)	x	x	x	x	7.7%	x
O=C(CNC(=O)c1ccccn1)N/N=C/c1ccc2c(c1)OCO2	4.0%	-2.2%	41.5*	100.1*	-5.6%	0.9%
CC1C=CCCOC1c1ccccc1 (configuration not stated)	x	x	x	x	x	0.7%[12.9 µM]
N#Cc1c(NC(=O)c2cccnc2)sc2c1CCC2	-2.7%	u	19.4*	58.2	-9.0%	-15.1%
CC1CCCCN1S(=O)(=O)Cc1ccccc1Cl (configuration not stated)	-0.5%	10.9%	-0.6	-1.2	-2.2%	0.9%
Cc1ccc(-n2c(C)c(C)c3c(NCCO)ncnc32)cc1	0.0%	12.8%	39.7*	61.0*	-0.2%	2.2%
CSc1cccc(NC(=O)c2ccccn2)c1	-24.4%	x	37.5*	103.2*	x	0.7%
O=C(CCC(=O)N1CCOc2ccccc21)NCCc1ccccc1	-1.5%	-0.5%	8.3*	12.3	1.7%	1.3%
CS(=O)(=O)c1ccc(C(=O)C2C(=O)CCCC2=O)c([N+](=O)[O-])c1	x	x	x	x	-8.1%[157 µM]	x
COCCN(CCOC)c1nc(-c2ccc(C)cc2)nc2ccccc12	-0.3%	0.4%	12.8*	73.0*	2.8%	-6.8%
CCCn1c(NCc2cccs2)nc2ccccc21	0.3%	-12.2%	-2.7	6.2	-4.6%	-0.3%
Oc1c(Cl)cc(Cl)cc1CN1CCN(Cc2ccccc2)CC1	-2.5%	5.6%	20.1*	27.8	-13.1%	-13.3%
O=C(O)c1ccc(S(=O)(=O)c2ccc3c(c2)C(=O)N(NC(=O)c2ccccc2)C3=O)cc1	2.5%	5.4%	6.7	58.8	1.5%	u
CN(C)c1ccc(Nc2ccc([N+](=O)[O-])cn2)cc1	0.0%	12.5%	33.9*	132.4*	-17.8%	9.0%
COc1ccccc1/C=C(\C#N)C(=O)NCC1CCCO1 (configuration not stated)	x	x	x	x	-2.1%	x
CCOc1cc(Cl)c(S(=O)(=O)n2ccnc2)cc1Cl	x	x	x	x	3.3%	x
CCOc1cc(/C=N\Nc2nc(-c3ccc(C)cc3)c(NC(C)=O)s2)ccc1O	13.5%	-4.7%	2.0	23.5	-6.0%	-21.1%
O=C(NCCN1CCC(Cc2ccccc2)CC1)C1CCN(S(=O)(=O)N2CCC3(CC2)OCCO3)CC1	6.6%	-6.1%	-2.5	-5.6	-1.1%	3.7%
O=[N+]([O-])c1cnc2nc(-c3ccncc3)nn2c1O	12.6µM*	u	-2.8	-23.0	-10.6%	-0.6%
O=C(CSC1=Nc2ccccc2N=C(c2ccc(F)cc2)C1)Nc1cc(F)ccc1F	x	x	x	x	-4.0%	x
CN(C)CCN1C(=O)C(=O)/C(=C(/O)c2ccc3c(c2)OCCO3)C1c1ccccn1 (configuration not stated)	-1.5%	-11.9%	42.0*	102.1*	-0.5%	u
CCOc1ccc(-c2ccc(NS(=O)(=O)c3cc(C)c(C)cc3C)cc2)nn1	x	x	x	x	-0.1%	x
C[C@@H](Cc1cccc(C(F)(F)F)c1)NCCCc1ccccc1	x	x	x	x	x	-2.0%
CC1=NN(c2nc(-c3ccc(C)cc3)cs2)C(=O)C1N=Nc1cccc(O)c1 (configuration not stated)	-4.5%	0.7%	9.3	15.3	u	-4.2%
Clc1ccc(Cn2nc(-c3ccccc3)nc2-c2ccccc2)cc1	-8.4%	-1.2%	7.5	-4.8	-13.1%	-1.5%
SMILES	LmPK inhibitor	RE007 growth inh	Cycloheximide cs	Shiga inhibitor	TbPYK inhibitor	FBPA Giardia inh
CCCCOc1ccc(-c2nnc(-c3ccncc3)o2)cc1	-5.6%	-28.7%	16.5*	56.4	0.5%	-0.7%
CN1OC(COC(=O)c2ccccc2)CC1c1ccccc1 (configuration not stated)	-0.1%	-12.4%	40.8*	94.1*	-9.7%	6.5%
O=C(N/N=C/c1ccc2c(c1)OCO2)/C(=C/c1ccc2c(c1)OCO2)NC(=O)c1ccccc1	1.1%	-21.1%	1.4	-0.7	-3.0%	4.5%
N/C(=N\OC(=O)c1ccc(F)cc1)c1ccccc1	7.94µM*	u	58.8*	150.4*	u	1.8%
Cc1ccc(/C(O)=C2/C(=O)C(=O)N(CCN3CCOCC3)C2c2cccs2)cc1 (configuration not stated)	0.0%	16.2%	10.6*	19.8	7.7%	5.4%
CC(C)Oc1ccc(CNC(=O)c2ccc(NC(=O)N3CCSc4ncccc43)cc2)cc1	x	x	x	x	-9.1%[15.4 µM]	x
O=C(O)CC(CC(=O)Nc1nncs1)c1ccccc1 (configuration not stated)	-5.3%	u	-4.9	-18.7	5.9%	-1.3%
COc1cccc(C(=O)NCCn2ccc3ccccc32)c1	-12.8%	25.5%	24.8*	45.3*	3.5%	2.8%
COc1ccc(OC)c(NC(=O)c2cc(-c3ccc(C)cc3O)n[nH]2)c1	8.1%	1.5%	9.7	0.9	5.9%	7.8%
COc1cc(/C=N/N(C)c2ccccc2)ccc1O	1.0%	3.2%	31.1*	88.5*	-9.6%	-10.3%
OC(c1cc(F)cc(Cl)c1)c1ncc(-c2ccccc2C(F)(F)F)[nH]1 (configuration not stated)	x	-11.2%[18.4 µM]	x	x	-13.1%	x
O=C(O)/C=C/c1ccc(S(=O)(=O)NCc2ccco2)cc1	2.2%	0.6%	4.8	11.8	-17.8%	5.4%
NC(=O)C1CCCN(Cc2ccc3ccccc3c2)C1 (configuration not stated)	4.0%	0.5%	1.0	-16.2	-7.4%	-11.2%
CCOC(=O)CSc1nc2cc(C)ccc2cc1C#N	3.1%	-2.6%	40.5*	100.0*	-6.7%	-3.5%
Cc1csc(CNC(=O)C2CCC(=O)N(CCc3cccc(F)c3)C2)n1 (configuration not stated)	-1.7%	3.8%	-5.0	-2.6	1.7%	x
O=C(c1ccccc1)c1c[nH]c2ccccc12	-0.7%	u	34.7*	63.6*	-5.8%	-0.7%
O=C(CCSc1ccccc1)N1CCN(C(=O)c2ccco2)CC1	8.7%	-11.5%	35.2*	99.3*	1.6%	2.8%
CCc1nonc1NC(=O)c1oc2ccc(C)cc2c1C	-1.5%	1.3%	36.1*	45.5*	-2.1%	x
O=C1c2ccccc2C(Nc2ccc(-c3nc4ccccc4[nH]3)cc2)N1Cc1ccco1 (configuration not stated)	-3.5%	0.2%	16.7*	89.0*	-4.9%	11.5%
CCCn1nnc(NC(=O)c2sc3ccccc3c2Cl)n1	-9.6%	u	41.2*	99.7*	7.5%	-0.1%
COc1ccc(-c2nc(N3CCN(S(=O)(=O)c4ccc(F)cc4)CC3)c3ccccc3n2)cc1	x	x	16.5	37.0	x	x
O=C(O)c1cccc(N/N=C/C2=C(Cl)c3cc(Cl)ccc3SC2)c1	12.9%	3.9%	65.0*	129.0*	0.9%	23.6%
O=C(c1ccc2c(c1)N(Cc1ccccc1)C(=O)c1ccccc1S2(=O)=O)N1CCN(c2ccccn2)CC1	x	x	x	x	2.7%	x

Screening results as filed in PubChem BioAssay.
